# Reference: PubChem BioAssay (NCATS)
# Inconclusive results are not listed. Active and inactive are the calls of the source. Calls come from the whole dose curve; as a rule, active = well fitted cell-killing curve with a large enough effect; inconclusive = small, poorly fitted or top-dose-only effect, or effect the other way; inactive = no such curve, though single readings can be large or run the other way.
# Test: Quantitative High-Throughput drug screen in 47 multiple myeloma cell lines against the NCATS MIPE library collection: MMM1_PLB cell viability assay (AID 1918976); note: nearly all actives have a fitted effect of over 35% in size
# Details: MMM1 myeloma cells viability, CellTiter-Glo, 48 h; series mostly up to 45.8 µM
# In short: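 500 cells/well; MIPE 4.0 drugs pin-transferred; 48 h, 37C, 5% CO2. CellTiter-Glo, 5 min RT, luminescence. Controls: DMSO 100%, media 0%.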
# Potency is the fitted concentration of half-maximal effect.
row,SMILES,Potency
1,Cc1cc(-c2nnc3n2CCCCC3)c(C)n1-c1ccccc1,14.8 µM (active)
2,COc1cc(CCc2cc(NC(=O)c3ccc(N4C[C@@H](C)N[C@@H](C)C4)cc3)n[nH]2)cc(OC)c1,16.6 µM (active)
3,NC(=O)c1ncn([C@@H]2O[C@H](CO)[C@@H](O)[C@@H]2O)c1O,2.64 µM (active)
4,CC(O)(C#Cc1ccc2c(c1)N(c1nc(N)ncc1Cl)CC2)c1nccs1 (configuration not stated),20.9 µM (active)
5,c1coc(CNc2ncnc3nc[nH]c23)c1,1.87 µM (active)
6,CNC(=O)c1cccc(-c2ccc3c(N4CCOC[C@H]4C)nc(N4CCOC[C@H]4C)nc3n2)c1,0.0166 µM (active)
7,C=C1C(=CC=C2CCC[C@]3(C)[C@@H]([C@H](C)CCCC(C)(C)O)CC[C@@H]23)C[C@@H](O)C[C@@H]1O,20.9 µM (active)
